From PubChem BioAssay (NCATS)
Results filed as inconclusive are left out. Activity calls are given as the source filed them. Unless noted, the call rests on the fitted dose curve; in most records, active means well fitted inhibition curve with a large enough effect; inconclusive means small, poorly fitted or top-dose-only effect; inactive means no such curve, though single readings can be large or run the other way.

Tests used:
[1] = qHTS assay for measurement of the activity of small molecule inhibitors on Zika virus induced Caspase-3 activity in human iPSC derived neural progenitor cells (hNPCs) (AID 1224857); further: % of control where 0% means no effect; nearly all actives have a fitted effect of over 65% in size
Method in brief: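 Quantitative HTS format: human iPSC neural progenitors, 1 h compound pretreatment, ZIKV 2 FFU/cell for 6 h at 37 C. Percent inhibition derived from luminescent caspase-3/7 signal between uninfected and infected controls.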

[2] = qHTS profiling of the MIPE4 collection as inhibitors of Plasmodium falciparum (3D7) proliferation (AID 743344; call rule not given here;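 further: scaled between DMSO vehicle wells and 0.29 µM artemisinin as full inhibition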); settings: P. falciparum 3D7 in erythrocytes, SYBR Green DNA fluorescence, 72 h; at 28.5 µM (top of the series) unless noted
Method in brief: (§1)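 Erythrocytes infected with P. falciparum (0.3% parasitemia, 2.5% hematocrit) incubated with compounds 72 h at 37 C, 5% CO2. Lysis with saponin/Triton buffer containing SYBR Green I, overnight at room temperature in the dark; DNA fluorescence (485/535 nm) normalised to 0.29 uM artemisinin and DMSO.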

[3] = qHTS profiling of the MIPE4 collection as inhibitors of Plasmodium falciparum (DD2) proliferation (AID 743345; call rule not given here); settings: P. falciparum Dd2 in erythrocytes, SYBR Green DNA, 72 h; at 28.5 µM (top of the series) unless noted
Method in brief: as §1

[4] = qHTS profiling of the MIPE4 collection as inhibitors of Plasmodium falciparum (DD2) proliferation (Rep 2) (AID 743346; call rule not given here); settings: P. falciparum Dd2 in erythrocytes, SYBR Green DNA, 72 h; at 28.5 µM (top of the series) unless noted
Method in brief: as §1

[5] = qHTS profiling of the MIPE4 collection as inhibitors of Plasmodium falciparum (HB3) proliferation (AID 743347; call rule not given here;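 further: plate controls were DMSO vehicle wells for no effect and artemisinin wells for full effect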); settings: P. falciparum HB3 in erythrocytes, SYBR Green DNA, 72 h; at 28.5 µM (top of the series) unless noted
Method in brief: as §1

[6] = High-throughput drug toxicity screening in the BPDCN cell line Cal-1 (AID 1224825; call rule not given here;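 further: cells exposed to compounds for 48 h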); settings: Cal-1 BPDCN cell viability, qHTS; at 45.8 µM (top of the series) unless noted
Method in brief: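 500 Cal-1 cells/well, RPMI + glutamine + 10% FBS (phenol red-free); cpd added by pin tool; 48 h, 37C, 5% CO2; CTG 15 min RT, lumi read. Normalised: DMSO 100%, bortezomib 9.2 uM 0%.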

## O=C1NCC2(CCN(CCc3ccccc3)CC2)O1
[1]
  Potency: inactive

## CC(C)(C)c1ccc(C(O)CCCN2CCC(C(O)(c3ccccc3)c3ccccc3)CC2)cc1 (stereo not given)
[1]
  Potency: inactive

## CC(=O)O[C@]1(C(C)=O)CC[C@@H]2[C@@H]3C[C@H](C)C4=CC(=O)CC[C@]4(C)[C@H]3CC[C@@]21C
[2]
  parasite growth, % of DMSO control: 24.9%
[3]
  parasite growth remaining, % of DMSO control (lower = more inhibition): 89%
[4]
  parasite growth, % of control (lower = inhibition): 22%
[5]
  growth, % of control: 16.6%

## OC[C@@H](O)[C@H](O)[C@H](O)[C@@H](O)CO
[1]
  Potency: inactive

## CC(=Cc1ccccc1)C=C1SC(=S)N(CC(=O)O)C1=O
[2]
  parasite growth, % of DMSO control: 92.1%
[3]
  parasite growth remaining, % of DMSO control (lower = more inhibition): 102%
[4]
  parasite growth, % of control (lower = inhibition): 81.2%
[5]
  growth, % of control: 98.1%
[6]
  viability (% of control): 125%

## O=C(O)Cc1cccc2ccccc12
[1]
  Potency: inactive

## CC[C@]1(O)C[C@@H]2CN(CCc3c([nH]c4ccccc34)[C@@](C(=O)OC)(c3cc4c(cc3OC)N(C)[C@H]3[C@@](O)(C(=O)OC)[C@H](OC(C)=O)[C@]5(CC)C=CCN6CC[C@]43[C@@H]65)C2)C1
[1]
  Potency: inactive

## O=C(O)CCC(C(=O)O)N1C(=O)c2ccccc2C1=O (stereo not given)
[1]
  Potency: inactive

## C[N+]1(C)[C@@H]2CC(OC(=O)[C@H](CO)c3ccccc3)C[C@H]1[C@H]1O[C@@H]12 (stereo not given in full)
[2]
  parasite growth, % of DMSO control: 93.9%
[4]
  parasite growth, % of control (lower = inhibition): 84.8%
[6]
  viability (% of control): 130%

## CC(C)NCC(O)COc1cccc2[nH]ccc12 (stereo not given)
[1]
  Potency: inactive

## Nc1ncnc2c1ncn2[C@@H]1O[C@H](COP(=O)(O)OP(=O)(O)OP(=O)(O)OP(=O)(O)OC[C@@H]2O[C@H](n3cnc4c(N)ncnc43)[C@@H](O)C2O)C(O)[C@H]1O (stereo not given in full)
[1]
  Potency: inactive

## NCCS
[1]
  Potency: inactive

## C[C@]12CC[C@@H]3c4ccc(O)cc4C[C@@H](CCCCCCCCCS(=O)CCCC(F)(F)C(F)(F)F)[C@H]3[C@H]1CC[C@H]2O (stereo not given in full)
[2]
  parasite growth, % of DMSO control: 5.44%
[3]
  parasite growth remaining, % of DMSO control (lower = more inhibition): 8.45%
[5]
  growth, % of control: 3.95%
[6]
  viability (% of control): 108%

## O=C(O)c1cc(-c2ccccc2)nc2ccccc12
[1]
  Potency: inactive

## CCN1CCC[C@H]1CNC(=O)c1cc(S(N)(=O)=O)ccc1OC
[1]
  Potency: inactive

## CC(=O)N[C@@H](CS)C(=O)O
[1]
  Potency: inactive

## C[C@@H](O)[C@H]1C(=O)N2C(C(=O)O)=C(S[C@@H]3CN[C@H](C(=O)N(C)C)C3)[C@H](C)[C@H]12
[2]
  parasite growth, % of DMSO control: 109% [at 9.64 µM]
[3]
  parasite growth remaining, % of DMSO control (lower = more inhibition): 102% [at 9.64 µM]
[4]
  parasite growth, % of control (lower = inhibition): 118% [at 9.64 µM]
[5]
  growth, % of control: 61.4% [at 9.64 µM]
[1]
  Potency: inactive

## c1ccc2c(Cc3c[nH]c4ccccc34)c[nH]c2c1
[2]
  parasite growth, % of DMSO control: 22.8%
[3]
  parasite growth remaining, % of DMSO control (lower = more inhibition): 60.6%
[4]
  parasite growth, % of control (lower = inhibition): 22.5%
[5]
  growth, % of control: 23.8%

## CCCNC(=O)NS(=O)(=O)c1ccc(Cl)cc1
[1]
  Potency: inactive

## Cc1cccc(C)c1OCC(C)N (stereo not given)
[1]
  Potency: inactive

## Nc1nc(Cl)nc2c1ncn2[C@@H]1O[C@H](COP(=O)(O)OP(=O)(O)OP(=O)(O)O)C(O)[C@H]1O (stereo not given in full)
[1]
  Potency: inactive

## O=C(O)CCc1nc(-c2ccccc2)c(-c2ccccc2)o1
[1]
  Potency: inactive

## CC(=O)c1ccc(S(=O)(=O)NC(=O)NC2CCCCC2)cc1
[1]
  Potency: inactive

## Clc1ccc(Cn2c(CN3CCCC3)nc3ccccc32)cc1
[1]
  Potency: inactive

## CCN(CC)C(=O)c1ccc(O)c(OC)c1
[1]
  Potency: inactive

## O=C(NCCN1CCOCC1)c1ccc(Cl)cc1
[1]
  Potency: inactive

## O=c1c(-c2ccc(O)cc2)coc2cc(O[C@@H]3O[C@H](CO)[C@H](O)[C@H](O)[C@H]3O)ccc12
[2]
  parasite growth, % of DMSO control: 91.8%
[3]
  parasite growth remaining, % of DMSO control (lower = more inhibition): 97.7%
[5]
  growth, % of control: 104%
[6]
  viability (% of control): 99.8%

## COC(=O)[C@@H]1[C@H]2C[C@H]3c4[nH]c5ccccc5c4CCN3C[C@@H]2CC[C@@H]1O
[1]
  Potency: inactive

## CCN(CC)CCOc1ccc(C(=C(Cl)c2ccccc2)c2ccccc2)cc1
[2]
  parasite growth, % of DMSO control: 5.06%
[3]
  parasite growth remaining, % of DMSO control (lower = more inhibition): 9.72%
[4]
  parasite growth, % of control (lower = inhibition): 6.97%
[5]
  growth, % of control: 9.51%
[1]
  Potency: inactive
